Sm TGR inh – qHTS Assay for the Inhibitors of Schistosoma Mansoni Peroxiredoxins; hit rate 3% among 360,000; purified TGR, DTNB reduction, TNB absorbance 405 nm; Potency, µM (doses to about 114 µM), inactives show at the highest dose activity change, negative = inhibition, actives largely listed as inhibitors; note: potency is the fitted concentration of half-maximal effect; % is set by controls: 0 for no effect and ±100 for the full control effect; nearly all actives have a fitted effect of over 60% in size
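TGR 20 nM + NADPH 100 uM (dispensed conc.), cpd preinc 15 min RT; start with NADPH (500 uM addition) then DTNB (15 mM addition). Kinetic TNB absorbance, 405 nm filter. Four-parameter Hill fit across titration.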
LmPK inh – qHTS Assay for Inhibitors of Leishmania Mexicana Pyruvate Kinase (LmPK); Q27686; purified LmPK, Kinase-Glo ATP luminescence, 1 h; AID 1721, 2009; hit rate 0.37% among 290,000; Potency, µM (top dose mostly 57.5 µM), inactives show at the top dose activity change, negative = inhibition, actives largely listed as inhibitors; note: potency is the fitted concentration of half-maximal effect; % is set by controls: 0 for no effect and ±100 for the full control effect
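0.1 nM LmPK, 0.5 mM PEP, 0.1 mM ADP; 50 mM imidazole pH 7.2, 7 mM MgCl2, 50 mM KCl; 1 h RT. Kinase-Glo luminescence readout, normalized to no-enzyme (full inhibition) and uninhibited wells.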
FBPA Giardia inh – qHTS Assay for Inhibitors of Fructose-1,6-bisphosphate Aldolase from Giardia Lamblia | purified Giardia FBPA | Potency, µM (top dose mostly 59.6 µM), for inactives: at the highest dose activity, negative = inhibition, actives largely listed as inhibitors | hit rate 0.71% among 290,000 | AID 2451, 2010; note: potency is the fitted concentration of half-maximal effect; % is set by controls: 0 for no effect and ±100 for the full control effect; nearly all actives have a fitted effect of over 55% in size
Target sequence (A8B2U2 whole entry, looked up): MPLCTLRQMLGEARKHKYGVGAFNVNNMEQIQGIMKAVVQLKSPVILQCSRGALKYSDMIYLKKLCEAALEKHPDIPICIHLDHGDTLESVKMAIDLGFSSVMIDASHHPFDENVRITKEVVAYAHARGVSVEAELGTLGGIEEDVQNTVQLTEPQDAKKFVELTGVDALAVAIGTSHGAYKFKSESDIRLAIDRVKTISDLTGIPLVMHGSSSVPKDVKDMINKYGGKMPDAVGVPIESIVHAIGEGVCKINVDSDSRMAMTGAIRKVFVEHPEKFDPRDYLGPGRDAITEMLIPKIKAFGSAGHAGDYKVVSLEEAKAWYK
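Giardia FBPA (40 nM reagent) was preincubated 10 min at RT with compound (up to 57.5 uM final), then substrate plus GAPDH/TPI/NAD/arsenate coupling system with diaphorase/resazurin was added; resorufin fluorescence (525/598 nm) was read after 20 min.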
TbPYK inhibitor – qHTS of Trypanosoma Brucei Inhibitors. Potency, µM (series often up to 76.8 µM), without a hit: at the top dose activity, negative = inhibition, hits mostly inhibitors. TbPYK enzyme, Kinase-Glo Plus ATP luminescence, 45 min. hit rate 0.12% among 410,000. pyruvate kinase (Trypanosoma brucei), Q57TT1. AID 624173, 2012; note: potency is the fitted concentration of half-maximal effect; % is set by controls: 0 for no effect and ±100 for the full control effect; nearly all actives have a fitted effect of over 50% in size
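Activity of T. brucei pyruvate kinase was followed by Kinase-Glo Plus luminescence after the enzyme reacted 45 min at room temperature with 130 uM ADP (final) and substrate. Test compounds were added before ADP at multiple concentrations.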
Cycloheximide cs – Cycloheximide Counterscreen for Small Molecule Inhibitors of Shiga Toxin; max response, %; AID 2314, 2010; hit rate 12% among 300,000; cell reporter, cycloheximide protein synthesis inhibition counterscreen; in the data active = max response mostly above about 13%, no sharp cut-off; inactive = mostly below about 14%; note: read at 38.3 µM for the half of the compounds with a filed dose; 0% is about no effect
Shiga inhibitor – A qHTS for Small Molecule Inhibitors of Shiga Toxin | AID 2315, 2010 | hit rate 9.2% among 290,000 | inhibition, % at 38.7 µM | Vero cells, Shiga toxin protein synthesis inhibition reporter; in the data active = inhibition mostly above about 28%, no sharp cut-off; inactive = mostly below about 43%; note: 0% is about no effect
* hit, by the source's call; [ ] = remark or other dose. This excerpt belongs to a sample that is enriched for hits. Unless noted, calls come from the whole dose curve; as a rule, active = well fitted curve in the direction sought with a large enough effect; inconclusive = small, poorly fitted or top-dose-only effect, or another doubt; inactive = no such curve, though single readings can be large; an effect the other way counts as inactive or inconclusive.

Results for Cc1cc(C(=O)NCc2ccccc2)c2c(C)nn(-c3cccc(Cl)c3C)c2n1 ?
Sm TGR inh: 6%; TbPYK inhibitor: -8%

How did Cc1ccc(CNc2ccc(-c3nc(-c4ccco4)no3)cc2[N+](=O)[O-])cc1 do in these assays?
Sm TGR inh: -25%; TbPYK inhibitor: 0%

Results for Cc1onc(-c2c(F)cccc2Cl)c1C(=O)Nc1ccc(OC(C)C)cc1 ?
Sm TGR inh: 11%; TbPYK inhibitor: 2%

How did CSc1ccc(CCNC(=O)Cn2ncc3c(=O)oc4ccccc4c32)cc1 do in these assays?
Sm TGR inh: -17%; TbPYK inhibitor: -2%

What do the screens show for `Clc1ccc(OCCSCc2nc3ccccc3[nH]2)cc1`?
Sm TGR inh: 2%; LmPK inh: 4%; FBPA Giardia inh: -7%; TbPYK inhibitor: 6%; Cycloheximide cs: 7; Shiga inhibitor: 5

What do the screens show for `O=C(N/N=C\CCc1ccccc1)c1ccco1`?
Sm TGR inh: -6%; LmPK inh: 2%; FBPA Giardia inh: -1%; TbPYK inhibitor: -9%; Cycloheximide cs: 38*; Shiga inhibitor: 50*

How did O=C1CC(N2CCSCC2)C(=O)N1c1cccc(Cl)c1 (stereo not drawn) do in these assays?
Sm TGR inh: 28µM*; LmPK inh: 2%; FBPA Giardia inh: 4%; TbPYK inhibitor: -1%; Cycloheximide cs: -4; Shiga inhibitor: -8

Results for COC(=O)c1cnn(-c2ccc(C)c(C)c2)c1-n1cccc1 ?
Sm TGR inh: -13%; LmPK inh: -18%; FBPA Giardia inh: -8%; TbPYK inhibitor: -1%; Cycloheximide cs: 20*; Shiga inhibitor: 29

What do the screens show for `O=C(Nc1cccnc1)c1cc(-c2ccc(Cl)cc2Cl)on1`?
Sm TGR inh: -12%; LmPK inh: -5%; TbPYK inhibitor: 1%; Cycloheximide cs: 28*; Shiga inhibitor: 63*

Results for CCc1ccc(-n2nc3ccc(NC(=O)c4ccc5c(c4)OCO5)cc3n2)cc1 ?
Sm TGR inh: -2%; LmPK inh: 1%; FBPA Giardia inh: -4%; TbPYK inhibitor: -7%; Cycloheximide cs: -3; Shiga inhibitor: -15

Results for CCC1=C2CC[C@H]3C(=O)N(CC)C(=O)[C@H]3[C@H]2[C@@]2(C)C(=NCC(=O)OC)OC(=O)N2C1=O ?
FBPA Giardia inh: 3%

How did CCCCOc1ccc(C(=O)Nc2ccc(N3CCN(C)CC3)cc2)cc1 do in these assays?
Sm TGR inh: -5%; LmPK inh: 7%; FBPA Giardia inh: 0%; TbPYK inhibitor: -16%; Cycloheximide cs: -2; Shiga inhibitor: -14

Results for COc1ccc(Nc2nccc3c2nnn3C)cc1 ?
Sm TGR inh: -3%; LmPK inh: -12%; FBPA Giardia inh: 0%; TbPYK inhibitor: 1%; Cycloheximide cs: 45*; Shiga inhibitor: 97*

Results for COc1ccc(C)c2sc(NC(=O)CCS(=O)(=O)c3ccccc3)nc12 ?
Sm TGR inh: 5µM*; LmPK inh: -2%; FBPA Giardia inh: 3%; TbPYK inhibitor: -6%; Cycloheximide cs: 2; Shiga inhibitor: 12

How did COc1ccc(NC(=O)CCC(=O)c2cccs2)c(OC)c1 do in these assays?
Sm TGR inh: 0%; LmPK inh: 0%; TbPYK inhibitor: 7%; Cycloheximide cs: 31*; Shiga inhibitor: 77*

What do the screens show for `CC(=O)N1CCc2c(sc(NC(=O)c3ccc([N+](=O)[O-])o3)c2C#N)C1`?
Sm TGR inh: -10%; LmPK inh: -20%; FBPA Giardia inh: -29%; TbPYK inhibitor: -15%; Cycloheximide cs: 30; Shiga inhibitor: 82*

How did N#Cc1ccccc1Cn1c(=O)n(-c2ccc(F)c(Cl)c2)c(=O)c2sccc21 do in these assays?
Sm TGR inh: 0%; TbPYK inhibitor: 1%

Results for CC[C@H]1C(c2cccc(Cl)c2)=NN(c2ccccc2)[C@@H]1CO ?
FBPA Giardia inh: -15%[89.2 µM]; Cycloheximide cs: 16; Shiga inhibitor: inactive

What do the screens show for `CCOC(=O)c1[nH]c(C)c(/C(O)=C2\C(=O)C(=O)N(CCN(C)C)C2c2ccco2)c1C` (stereo not drawn)?
Sm TGR inh: 56µM*; LmPK inh: -6%; FBPA Giardia inh: -20%; TbPYK inhibitor: -4%; Cycloheximide cs: -1; Shiga inhibitor: -18

What do the screens show for `CC(=O)Nc1cccc2ccc(O)cc12`?
TbPYK inhibitor: 3%

What do the screens show for `Cc1nn(C)c2c1c(-c1ccccc1)cc(=O)n2CC(=O)NC(C)C`?
Sm TGR inh: 2%; TbPYK inhibitor: -1%

Results for NC(=O)c1ccccc1OCC(=O)N1CCc2ccccc2C1 ?
Sm TGR inh: -1%; LmPK inh: -2%; FBPA Giardia inh: 2%; TbPYK inhibitor: -7%; Cycloheximide cs: 16; Shiga inhibitor: 21

How did Cc1ccc(OCC(=O)NC2CCCCCC2)cc1C do in these assays?
Sm TGR inh: 8%; LmPK inh: 8%; FBPA Giardia inh: 1%; TbPYK inhibitor: 0%; Cycloheximide cs: 25*; Shiga inhibitor: 42

What do the screens show for `Cc1cc(N)ccc1N1CCCC1`?
Sm TGR inh: 5µM*; LmPK inh: -12%; FBPA Giardia inh: inconclusive; TbPYK inhibitor: 6%; Cycloheximide cs: -1; Shiga inhibitor: 8

What do the screens show for `CSc1ccccc1OCc1cc(C(=O)N2CCC[C@H]2C(N)=O)no1`?
Sm TGR inh: -2%; LmPK inh: 1%; FBPA Giardia inh: 12%; TbPYK inhibitor: -7%; Cycloheximide cs: 18; Shiga inhibitor: 28

Results for CCC(C)NC(=O)c1ccc(C(=O)c2ccccc2)cc1 (stereo not drawn) ?
Sm TGR inh: -5%; LmPK inh: -1%; FBPA Giardia inh: 4%; TbPYK inhibitor: -1%; Cycloheximide cs: 40*; Shiga inhibitor: 71*

How did C#CCOCCOCCOCCNc1nc(N2CCN(C(=O)CCCCCCCCCCNC(=O)Cn3cc(CCCCCN)nn3)CC2)nc(N2CCN(C(=O)CCCCCCCCCCNC(=O)[C@@H](CCC(=O)O)n3cc(CCCCCN)nn3)CC2)n1 do in these assays?
Sm TGR inh: 50µM*; TbPYK inhibitor: 12%

How did N/C(=N\OC(=O)c1cc(Br)ccc1Cl)c1ccccn1 do in these assays?
Sm TGR inh: -2%; LmPK inh: -18%; FBPA Giardia inh: 1%; TbPYK inhibitor: 1%; Cycloheximide cs: 52*; Shiga inhibitor: 77*

What do the screens show for `COc1ccc(CC(=O)Nc2ccc(C(C)=O)cc2)cc1`?
Sm TGR inh: 0%[57.1 µM]; LmPK inh: -2%; FBPA Giardia inh: -6%; TbPYK inhibitor: -11%; Cycloheximide cs: 28*; Shiga inhibitor: 45

What do the screens show for `Cc1ccc(NC(=S)Nc2ccc(F)cc2)cc1C`?
Sm TGR inh: -25%; LmPK inh: 8%; FBPA Giardia inh: -20%; TbPYK inhibitor: -6%; Cycloheximide cs: 12; Shiga inhibitor: 28

Source: PubChem (National Center for Advancing Translational Sciences (NCATS))
